High-throughput results (PubChem BioAssay)
Shown are actives, neighbours in structure and some others; about 4.1% of the full set was active somewhere.
EBV LMP1 NFkB = inhibitors of Epstein-Barr LMP1-induced NF-kappaB reporter; LMP1-induced NF-kappaB luciferase reporter cells, luminescence; inhibition, % at 12.5 µM; 350,000 compounds, 0.69% hits; AID 504558; in the data active = inhibition above about 41%;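 also: 0% = neutral control wells and 100% = reference inhibitor control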
Shn3 3UTR inh = reduces Shn3 3'UTR luciferase signal in osteoblasts | Clone20 osteoblast Shn3 3'UTR firefly luciferase, 24 h | inhibition, % at 12.5 µM | 360,000 compounds, 0.52% hits | AID 588674;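 active = mean inhibition of at least 75% with every replicate also reaching 75%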;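 also: 0% = median of neutral control wells and 100% = pilot-screen positive control compound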
Peg3 promoter = inhibitors of Peg3 promoter | 360,000 compounds, 1.7% hits | HeLa PEG-Prom luciferase reporter, luminescence, overnight | AID 588405 | inhibition, % at 20 µM;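 active = inhibition of at least 50% at 20 µM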
TROY signal inh = blocks TROY-dependent signaling in reporter cells; Q293 LMP1-TROYcd NF-kB luciferase reporter, 4 h; inhibition, % at 10 µM; 360,000 compounds, 0.98% hits;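 active = compounds whose plate-normalised and pattern-corrected inhibition of the luciferase reporter signal at the single screening dose is 50% or more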
MITF TRPM1 inh = MITF TRPM1 promoter inhibition in SK-MEL-5 cells | SK-MEL-5 TRPM1 promoter luciferase, 24 h | inhibition, % at 12.5 µM | 330,000 compounds, 0.83% hits | AID 488899;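 active = mean inhibition across replicates of 60% or more, whatever share of single replicates reaches that level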
TWEAK-Fn14 inh = blocks TWEAK-Fn14 interaction in a reporter cell assay; TWEAK-stimulated Fn14 reporter cells, luciferase luminescence, 8 h; inhibition, % at 10 µM; 360,000 compounds, 2% hits; in the data active = inhibition above about 50%
* = called active by the depositor; ? = inconclusive; . = no result given.

SMILES	EBV LMP1 NFkB	Shn3 3UTR inh	Peg3 promoter	TROY signal inh	MITF TRPM1 inh	TWEAK-Fn14 inh
CC1=NN(S(=O)(=O)c2ccc(Cl)cc2Cl)C(=O)c2ccccc2O1	-5.0	-1.9	7.2	0.5	3.1	68.1*
CCCCNc1c(-c2ccc(OC)c(SC3CCCCC3)c2)nc2ccc(Cl)cn12	2.7	26.3	14.0	-10.7	6.9	24.6
Cc1ccc(C(=O)NCCc2ccc(S(N)(=O)=O)cc2)cc1[N+](=O)[O-]	6.8	8.9	7.2	-4.8	1.5	9.9
Cc1cc(C)c(NC(=O)CSc2nnc(CNC(=O)c3ccco3)o2)c(C)c1	1.5	-6.1	2.0	7.9	-3.7	-8.4
Nc1ccc(-c2cc3ccccc3oc2=O)cc1	58.0*	76.6	38.0	60.4*	93.6*	82.2*
COc1cc(-c2noc(C)c2-c2ccc(N(C)C)nc2)cc(OC)c1OC	11.7	6.6	22.7	7.2	?	8.1
CCn1cnc2cc(NCc3nc4ccccc4n3Cc3ccccc3)ccc21	-11.2	-7.4	-199.4	80.0*	-7.8	80.9*
CC1=C/C(=N\OS(=O)(=O)c2ccccc2)C(C)=CC1=O	8.9	93.5*	106.5*	0.4	33.7	-23.5
COc1cccc(-c2cc3nc(-c4ccccc4)cc(N4CCN(C(=O)c5ccoc5)CC4)n3n2)c1	7.7	60.0	71.6*	28.9	.	22.3
Cc1cc(C)nc(Nc2cccc(Cl)c2)n1	-0.3	-7.2	-48.5	-21.9	-42.2	-4.3
O=C1CC(N2CCN(c3ccccc3)CC2)C(=O)N1c1ccc2c(c1)OCCO2 (stereo unspecified)	1.4	-2.7	-4.0	51.4*	0.8	29.5
COc1ccc(CC(=O)Nc2cccc(-c3nnc(-c4ccc(C)cc4)o3)c2)cc1OC	18.8	64.8	111.1*	64.2*	62.2*	101.9*
CC(=O)N(C1CC(C)C(C#N)(C#N)C1(C#N)C#N)N(C)C (stereo unspecified)	1.1	93.2*	102.0*	-11.2	86.2*	8.2
O=[N+]([O-])c1ccc(NN=CC2CCCCCC2)c([N+](=O)[O-])c1	.	.	.	1.0	.	15.7
CCC(CO)[n+]1c(C)cc(/C=C2\Sc3ccccc3N2Cc2ccccc2)cc1C (stereo unspecified)	-2.9	75.7	62.5*	-47.3	81.8*	-3.5
CC(NC(=O)C1CCCC1)c1ccccc1 (stereo unspecified)	6.3	2.9	10.7	11.3	5.6	-3.9
COc1ccc(CC(N)c2csc(NC(=O)c3cc(C(C)(C)C)oc3C)n2)cc1 (stereo unspecified)	.	3.0	99.1*	-26.0	.	-32.1
C=CCn1c(SCc2ccccc2F)nc2cc(C(=O)O)ccc2c1=O	1.7	5.4	25.0	-6.9	-2.5	1.7
COc1ccc(NC(=O)Nc2nc(C(N)Cc3ccc(C(F)(F)F)cc3)cs2)cc1 (stereo unspecified)	.	34.4	97.6*	1.9	.	24.0
N#Cc1nc(Cl)c(Cl)c(NN)c1Cl	-1.1	3.2	12.4	61.9*	11.4	-15.6
O=C(N/N=C/c1c(O)ccc2ccccc12)c1cccc(C(F)(F)F)c1	25.6	69.4	68.1*	41.9	70.7*	41.4
CSc1nc(-c2ccc(Cl)cc2)nc(N)c1C#N	.	-17.0	18.4	-19.8	.	0.0
COc1cc(Br)c(CC(=O)NNC(=O)c2ccc(F)cc2)cc1OC	3.8	-8.2	-22.0	1.5	10.6	-3.8
COc1ccc(Cc2c(-c3ccco3)nc3c(C)cc(Br)cn23)c(C)c1	.	6.5	-8.8	12.8	.	18.6
CC(C)N(Cc1ccccc1)C(=O)COC(=O)c1cnc(Cl)c(Cl)c1	5.9	3.6	82.9*	5.0	47.1	-9.7
SMILES	EBV LMP1 NFkB	Shn3 3UTR inh	Peg3 promoter	TROY signal inh	MITF TRPM1 inh	TWEAK-Fn14 inh
COc1cc(OC)c2c(=O)cc(-c3ccccc3)oc2c1	-23.8	-108.2	-274.5	-96.0	-43.0	-72.3
Cc1cc(N/N=C/c2ccc(O)c(C)c2O)nc(-c2ccccc2O)n1	-20.6	84.7	68.9*	40.3	-10.3	66.0*
Cc1c(C2(O)CCCCC2)[nH]c2cc(C(F)(F)F)ccc12	-2.7	1.8	18.3	-11.2	13.0	24.7
CCn1c(SCC(=O)NC2=NCCS2)nnc1C(C)NC(=O)c1ccc(Cl)cc1 (stereo unspecified)	0.2	-83.7	-20.4	14.2	7.2	43.0
O=C(CSc1ncnc2c(-c3ccc(Cl)cc3)nsc12)c1ccccc1	-4.7	-11.9	-79.0	57.3*	5.1	39.8
O=C(CSc1nnc(-c2c[nH]c3ccccc23)o1)N1CCCCC1	-10.7	-28.2	-189.9	-48.8	-27.8	-14.5
CCC(C)(C)NC(=O)C1CC(=O)N(CCc2ccc(F)cc2)C1 (stereo unspecified)	3.2	-1.2	18.4	8.2	9.2	5.6
O=C(Cn1ncc2c1-c1ccccc1OC2)N1CCc2ccccc21	3.0	-47.5	-12.1	1.3	0.1	-3.3
COc1ccc(NC(=O)CSc2ccc(NC(C)=O)cc2)cc1S(=O)(=O)N1CCOCC1	1.0	5.4	-1.3	3.4	-1.5	-13.7
Cc1[nH]c2ccccc2c1CCNC(=O)c1ccc2c(c1[N+](=O)[O-])C(=O)c1ccccc1C2=O	3.7	-7.5	101.5*	-2.4	12.0	36.6
C/C(=N/NS(=O)(=O)c1ccc(CC(C)C)cc1)c1ccncc1	16.9	87.4*	32.5	-11.1	19.1	4.4
O=C1/C(=C\c2ccc([N+](=O)[O-])cc2)CCc2ccccc21	-25.9	-40.3	-128.3	55.4*	-18.5	86.1*
O=C(/C(N=Nc1cccc([N+](=O)[O-])c1)=C(/O)c1ccc(Br)cc1)C(F)(F)F	.	61.1	-28.7	31.0	.	42.5
COC(=O)c1ccccc1NC(=O)c1ccccc1OC	19.0	-1.0	-25.7	3.4	-13.2	-3.2
CCOC(=O)c1ccc(N2C(=O)c3n[nH]c(C)c3C2c2cccnc2)cc1 (stereo unspecified)	4.7	8.2	34.3	-10.0	8.4	-14.1
C=CCSC1=NC(=O)/C(=C/c2cccs2)S1	-21.5	-3.7	53.2*	-74.8	4.3	-36.8
Cc1ccc(Cc2c(-c3ccc(F)cc3)nc3c(C)cc(Br)cn23)cc1	.	0.7	54.8*	5.3	.	24.6
Cn1ccnc1C1CCCCN1Cc1nc(-c2ccc(Cl)cc2)no1 (stereo unspecified)	-1.4	-3.2	14.2	-0.3	7.4	17.2
CC(C)CN(C(=O)CSc1nc(-c2ccccc2)cn1N)c1c(N)n(Cc2ccccc2)c(=O)[nH]c1=O	-17.6	-66.8	-142.1	53.5*	-7.8	43.2
CC(C)N1CCc2c(sc(NC(=O)c3nc4ccccc4s3)c2C(N)=O)C1	10.4	11.5	-38.6	27.6	-8.3	20.0
CCOC(=O)N1CCc2c(sc3nc4n(c(=O)c23)N=C(c2ccc(OC)cc2)CS4)C1	-5.1	.	28.7	-2.3	-4.7	3.9
